# Measurements as given in PubChem BioAssay AID720541 (National Center for Advancing Translational Sciences (NCATS), 2013).
# In all, about 1,300 compounds went through this assay and about 420 (32%) were called active. Inconclusive results (about 32%) are left out. The call rests on the fitted dose curve; in most records, active means well fitted inhibition curve with a large enough effect; inconclusive means small, poorly fitted or top-dose-only effect; inactive means no such curve, though single readings can be large or run the other way. This is one part of the list. Entries that show only a call come without a potency.
# Biological target: C-terminal-binding protein 1 (Homo sapiens) (UniProt Q13363)
# Assay: qHTS for Inhibitors of the Phosphatase Activity of Eya2: Carboxyl-terminal binding protein (CtBP) Counterscreen for Cherry-picked Compounds; further: nearly all actives have a fitted effect of over 65% in size
# Conditions: purified protein-protein binding, AlphaScreen, 3 h; series mostly up to 46.1 µM
# Method in brief: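 Cherry-picked compounds (final 2.5 nM–46 uM) were incubated 2 h at RT with 25 nM CtBP-6xHIS and 25 nM GST-E1A. Alpha beads (20 ug/mL) were then added for 1 h, light-protected; DMSO and E1A peptide inhibitor wells set the normalization.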
# Potency means the concentration at half of the fitted maximal effect.
row,SMILES,Potency
1,O=C(NCCCO)c1ccc2nc(-c3ccco3)c(-c3ccco3)nc2c1,5.36 µM (active)
2,O=C(Cc1cccs1)Nc1ccc2c(c1)C(=O)OC2,inactive
3,CCC(=O)Nc1ccc(C(=O)COC(=O)c2nc3nccc(C)n3n2)cc1,inactive
4,COc1cc2c(cc1N)-c1ccc(N)cc1C2=O,16.9 µM (active)
5,COc1cc(CNC(=O)Nc2nc(C(N)c3ccccc3)cs2)cc(OC)c1OC (stereo not given),13.5 µM (active)
6,COc1ccc(Nc2nc(-c3c(C)nc4ncccn34)cs2)cc1,2.69 µM (active)
7,Cc1cc(NS(=O)(=O)c2ccc(NC(=O)c3cnc(Cl)c(Cl)c3)cc2)nc(C)n1,1.69 µM (active)
8,Fc1ccc(-c2ccc(CNCc3ccccn3)o2)cc1,15.1 µM (active)
9,CSc1nnc2c(n1)OC(C)=Nc1ccccc1-2,12 µM (active)
10,CCn1c(SCC(=O)N2CCN(c3ccccc3)CC2)nc2c(c1=O)SC(C)C2 (stereo not given),inactive
11,COC(=O)c1ccc(CSc2ccc3nnc(-c4ccccn4)n3n2)o1,7.57 µM (active)
12,O=C(/C=C/c1ccc(O)c(O)c1)OC(Cc1ccc(O)c(O)c1)C(=O)O (stereo not given),inactive
13,CCOc1ccc2ccccc2c1C(=O)N[C@@H]1C(=O)N2[C@@H]1SC(C)(C)[C@@H]2C(=O)O,inactive
14,CCN(CC)c1ccc(/C=C2\CCC(/C=C(\C#N)C(=O)Nc3ccccc3F)=C2N2CCOCC2)cc1,23.9 µM (active)
15,O=C(O)c1ccc(Nc2cnc3ccccc3n2)cc1,inactive
16,CCOC(=O)c1c(C)oc2c1c(C=NCc1ccccn1)c(O)c1ccccc12,15.1 µM (active)
17,N#C/C(=C\c1ccc(-c2ccc(C(=O)O)cc2)o1)C(=O)Nc1ccc(F)cc1,7.57 µM (active)
18,CCc1nc2ccc(C(=O)NCCCN(C)C)cn2c1N(C)Cc1ccc(OC)cc1,inactive
19,OC(COc1ccc2cc(Br)ccc2c1)Cn1ccnc1 (stereo not given),inactive
20,CCOc1ccc(S(=O)(=O)NCc2ccc(C)cc2)c2cccnc12,inactive
21,O=C(O)CCCCCNS(=O)(=O)c1cccc2c1C(=O)c1ccccc1C2=O,5.36 µM (active)
22,N#C/C(=C/c1ccc(OC(=O)c2ccc(Br)s2)cc1)c1nc2ccccc2[nH]1,inactive
23,CC(C)[C@H](NC(=O)c1ccccc1)C(=O)NC1CCCCCCC1,inactive
24,S=C(Nc1ccc2c(c1)OCCO2)Nc1ccc2c(c1)OCO2,inactive

row,SMILES,Potency
1,CCOc1cccc(CN2CCC(CCC(=O)NC3CC3)CC2)c1O,inactive
2,O=C(COC(=O)c1cc(-c2cccnc2)nc2ccccc12)Nc1ccc(F)cc1F,inactive
3,COc1cnc(-c2ccccn2)nc1Oc1ccc(C(C)(C)C)cc1,3.38 µM (active)
4,COc1ccc(OC)c(/C=C2\SC(=S)N(NS(=O)(=O)c3ccccc3)C2=O)c1,inactive
5,C[C@H](CCC(=O)NCC(=O)O)[C@H]1CC[C@H]2[C@@H]3[C@H](O)C[C@@H]4C[C@H](O)CC[C@]4(C)[C@H]3C[C@H](O)[C@]12C,inactive
6,O=S(=O)(Nc1nccs1)c1ccc(NCc2cc(Br)cc(Br)c2O)cc1,1.9 µM (active)
7,C=C(CC[C@]12OC(C(=O)O)C(O)(C(=O)O)C(C(=O)O)(O1)C(OC(=O)/C=C/[C@@H](C)C[C@@H](C)CC)C2O)[C@@H](OC(C)=O)[C@H](C)Cc1ccccc1 (stereo not given in full),inactive
8,Nc1nc2cc3ccccc3cc2[nH]c1=O,inactive
9,C[C@@H](NC(=O)c1nc[nH]c1C(=O)N[C@@H](Cc1ccccc1)C(=O)OC(C)(C)C)c1ccccc1,inactive
10,CCOC(=O)c1ccc(NC(=S)N2CCN(CCN=CC3=C(O)CC(c4ccccc4)CC3=O)CC2)cc1 (stereo not given),inactive
11,NC(=O)c1c(NC(=O)c2cnccn2)sc2c1CCCC2,0.301 µM (active)
12,CC(C)(C)C(=O)[C@H]1[C@H](c2ccccc2)[C@@]2(N=C(c3ccccc3)OC2=O)C2c3ccccc3C=NN21 (stereo not given in full),inactive
13,CCOC(=O)c1c(NC(=O)/C=C/C(=O)O)sc(C)c1-c1ccc(Cl)cc1,inactive
14,O=C1c2ccccc2C(=O)N1CCCc1cn(C[C@H]2CC[C@@H]([C@@H]3CC[C@H](Cn4cc(CCCN5C(=O)c6ccccc6C5=O)nn4)O3)O2)nn1,inactive
15,NC(=O)C1CCN(CC(=O)Nc2ccc3c(c2)OCO3)CC1,inactive
16,O=C(/C=C/c1ccccc1)Oc1ccc(C(=S)N2CCOCC2)cc1,0.239 µM (active)
17,COc1cccc(C=NCC(C)N=Cc2cccc(OC)c2O)c1O (stereo not given),16.9 µM (active)
18,O=C(CSc1ccc2nnc(-c3ccccn3)n2n1)Nc1ccccc1C(F)(F)F,10.7 µM (active)
19,CN(C)c1ccc(C(CNS(=O)(=O)c2ccc(F)c(F)c2)c2c[nH]c3ccccc23)cc1 (stereo not given),inactive
20,O=C(CSc1ccc(-c2ccccn2)nn1)N1CCCC1,8.49 µM (active)
21,CCOC(=O)CN1C(=O)/C(=C2\SC(=S)N(NC(=O)c3cccnc3)C2=O)c2ccccc21,13.5 µM (active)
22,Cc1cc(NC(=O)CS(=O)(=O)c2cn(Cc3cccc(Br)c3)c3ccccc23)no1,inactive
23,Cn1c(=O)n(Cc2ccc(F)cc2)c(=O)c2c1nc1n2CCN1Cc1ccco1,10.7 µM (active)
24,CC1Cc2ccccc2N1C(=O)C1CCCN1S(=O)(=O)c1ccc(Cl)cc1 (stereo not given),inactive

row,SMILES,Potency
1,CCOC(=O)c1ccc(NC(=O)c2nc[nH]c2C(=O)N[C@@H](Cc2ccccc2)C(=O)OC(C)(C)C)cc1,inactive
2,CN(C)c1ccc(N=c2sc3ccccc3n2C)cc1,7.57 µM (active)
3,Cc1cccc(S(=O)(=O)C(C#N)c2nc3ccccc3nc2N2CCOCC2)c1 (stereo not given),inactive
4,O=c1nc(-c2ccccc2)c2cc(Cl)ccc2[nH]1,13.5 µM (active)
5,COc1ccc(C(=O)C2CCCN(C(=O)c3cccc(N(C)C)c3)C2)cc1OC (stereo not given),inactive
6,COc1ccc(N2CCN(C(c3cccs3)C(C)NC(=O)c3ccc4c(c3)OCO4)CC2)cc1 (stereo not given),inactive
7,Nc1nc2nn(-c3ccccc3)nc2c(=O)[nH]1,6.01 µM (active)
8,O=C(O)c1ccc2c(c1)C(=O)N(c1ccc(/C=C/C(=O)c3ccccc3)cc1)C2=O,inactive
9,Cc1ccc(Nc2c(-c3ccccn3)nc3ccc(C)cn23)cc1,4.26 µM (active)
10,CC1=C/C(=C\c2ccc(N(C)C)cc2)c2ccccc21,7.57 µM (active)
11,CCCCC1=CC2=C(c3ccco3)C(=O)C(C)(OC(=O)c3ccc(OC)cc3)C(=O)C2=CN1CCc1ccccn1 (stereo not given),inactive
12,Cc1cc(NC(=O)c2cccc(N3C(=O)CCC3=O)c2)no1,inactive
13,Cc1nn(C)c(Cl)c1CN1CCCC(CO)(Cc2cccc(Cl)c2)C1 (stereo not given),inactive
14,CCCCOC(=O)CCCc1ccc([N+](=O)[O-])cc1[N+](=O)[O-],inactive
15,C/C(=C1/C=Nc2ccccc21)c1ccc(N(C)C)cc1,16.9 µM (active)
16,O=C(NCCC1=CCCCC1)c1[nH]c(C(F)(F)F)nc1-c1ccccc1,inactive
17,Cc1cccc(C#Cc2ccccc2)n1,inactive
18,COc1ccc(N(CC(=O)Nc2nc3ccc(C)cc3s2)S(=O)(=O)c2c(C)nn(C)c2C)cc1,inactive
19,Cc1ccc(NC(=O)c2ccc3[nH]c(=O)c(=O)[nH]c3c2)nc1,6.75 µM (active)
20,CS(=O)(=O)c1ccc(-c2nnc(NC(=O)C3=COCCO3)o2)cc1,inactive
21,Brc1ccc(CSc2ccc3nnc(-c4cccnc4)n3n2)cc1,inactive
22,Cn1nnnc1SCC(=O)Nc1ccc2c(c1)OCO2,inactive
23,CCCOc1ccc(C2C3=C(Nc4nc(N)[nH]c(=O)c42)c2ccccc2C3=O)cc1 (stereo not given),3.79 µM (active)
24,N#Cc1c2nc3ccccc3nc2n2cc(NC(=O)c3ccc(F)cc3)ccc12,3.79 µM (active)

row,SMILES,Potency
1,CC(Oc1ccc(F)cc1)C(=O)Nc1cc(S(=O)(=O)N2CCCCC2)ccc1N1CCN(C)CC1 (stereo not given),inactive
2,CC(=O)Oc1ccc(N2C(=O)c3cccc4c([N+](=O)[O-])ccc(c34)C2=O)cc1,inactive
3,COc1cc(NC(=O)c2cccs2)c(OC)cc1NC(=O)CCC(=O)Nc1ccc2ncccc2c1,1.69 µM (active)
4,COC(=O)c1sc2cc(C(F)(F)F)cnc2c1-c1cccnc1,inactive
5,CCc1ccc(-c2csc(NC(=O)C3CC(=O)N(c4ccc5c(c4)OCCO5)C3)n2)cc1 (stereo not given),inactive
6,Cc1cc(C)n2nc(SCCOc3ccccc3F)nc2n1,12 µM (active)
7,Cc1cc(C(=O)COC(=O)c2ccc(O)cc2)c(C)n1CCc1ccc(F)cc1,inactive
8,Cc1cccn2c(=O)c3cc(S(=O)(=O)c4ccc(F)cc4)c(=N)n(Cc4ccco4)c3nc12,inactive
9,CCN(CC)CCNC(=O)c1ccc(N)cc1,inactive
10,CC(C)Cc1nc2oc3c(=O)[nH]cnc3c2c2c1CCC2,15.1 µM (active)
11,Cc1cc2nc(/N=C(\N)NC(=O)N3c4ccccc4Sc4ccccc43)nc(C)c2cc1C,inactive
12,COCCNC(=O)c1cccc(OC2CCN(Cc3ccc(F)cc3OC)CC2)c1,inactive
13,CCNc1ccc2noc3c2c1C(=O)c1ccccc1-3,7.57 µM (active)
14,O=C(O)C1=NN(c2cc(Cl)c(S(=O)(=O)O)cc2Cl)C(=O)C1,inactive
15,CCC(=O)c1cn(CC(=O)Nc2c(C)cccc2C)c2ccccc12,inactive
16,CCC(=O)N1c2ccc(S(=O)(=O)N3CCN(c4ccc([N+](=O)[O-])cc4)CC3)cc2CC1C (stereo not given),inactive
17,CCn1nc(C(=O)Nc2nc(-c3ccccn3)cs2)c2ccccc2c1=O,3.79 µM (active)
18,Cc1cccc(NC2=C(NCCO)C(=O)c3ccccc3C2=O)c1,12 µM (active)
19,Cc1cc(OC(=O)c2ccc(Cl)cc2)cc(=O)n1C,inactive
20,Nc1ccc(N2CCCCC2)c2nonc12,6.75 µM (active)
21,O=c1cc(-c2ccccc2Cl)oc2c(NS(=O)(=O)c3ccccc3OC(F)(F)F)ccc(O)c12,inactive
22,Cc1cc(C)c2c(n1)sc1c(O)cc(=O)[nH]c12,inactive
23,COc1ccc(NC(=O)/C(C#N)=C/c2ccc(-c3ccc(Cl)c(C(=O)O)c3)o2)cc1,19 µM (active)
